The sample as a whole holds a higher share of hits than the screen did.
ER stress surv: ER stress cell death inhibition | AID 1010 | relative survival (cellular ATP), % at 15 µg/mL (by protocol) | hit rate 0.33% among 48,000 | CSM14.1 thapsigargin ER stress survival, ATP luminescence;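 active = survival measured by cellular ATP above 50% at 15 µg/ml in the first screen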;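 also: cell death triggered by about 15 µM thapsigargin; ATP read 24 h after thapsigargin was added; plate controls were thapsigargin with DMSO for no effect and DMSO without thapsigargin for full effect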
The depositor's hits bear a star.

Results for CCOc1ccc(Nc2nc(-c3c(C)nc4sccn34)cs2)cc1 ?
ER stress surv: 93*

How did Clc1ccccc1CN1CCN(Cc2ccccn2)CC1 do in these assays?
ER stress surv: 3

How did CC(C)(C)C(=O)Nc1nnc(-c2ccccc2)s1 do in these assays?
ER stress surv: 6

What do the screens show for `O=C1NC(=S)N(c2ccc(Cl)cc2)C(=O)/C1=C/C=C/c1ccccc1`?
ER stress surv: 44

Results for CNc1nc(Nc2ccccc2C(=O)c2ccccc2)nc(OC(C(F)(F)F)C(F)(F)F)n1 ?
ER stress surv: 2

What do the screens show for `CCOc1ccc2ccccc2c1/C=N/NC(=O)CN1CCOCC1`?
ER stress surv: 9

Results for Cc1ccc2nc(-c3ccc(NC(=O)c4ccc5c(c4)OCCO5)cc3)sc2c1 ?
ER stress surv: -2

Results for NS(=O)(=O)c1cccc(NC(=O)c2cccs2)c1 ?
ER stress surv: 0

How did CCOc1ccc(S(=O)(=O)N(CC(=O)Nc2ccccc2Br)c2ccc(C)cc2)cc1 do in these assays?
ER stress surv: 3

How did CCOC(=O)c1c(C)nc(C)c(C(=O)OCC)c1-c1ccccc1 do in these assays?
ER stress surv: 4

How did Cc1ccc(-n2c(C)cc(/C=N/NC(=O)c3ccncc3)c2C)cc1C do in these assays?
ER stress surv: 67*

What do the screens show for `O=S(=O)(Nc1ccccc1F)c1ccc(F)cc1`?
ER stress surv: 2

Results for O=C(O)COc1ccccc1/C=N/NC(=O)/C(=C\c1ccc2c(c1)OCO2)NC(=O)c1ccccc1 ?
ER stress surv: -4

What do the screens show for `CCOC(=O)N1N=C(CC)CC1(O)c1ccncc1` (configuration not stated)?
ER stress surv: 1

What do the screens show for `CCCCC(=O)N1c2ccccc2C(N(C(=O)Cc2ccc(F)cc2)c2ccccc2)CC1C` (configuration not stated)?
ER stress surv: 8

What do the screens show for `O=C(N/C(=C/c1cccs1)c1nc2ccccc2[nH]1)c1ccccc1`?
ER stress surv: -2

How did COc1ccc(C(=O)N2CCN(Cc3ccccc3)CC2)c(OC)c1 do in these assays?
ER stress surv: -2

What do the screens show for `COc1ccc(CN2CCN(CC3CC4C=CC3C4)CC2)cc1Br` (configuration not stated)?
ER stress surv: -10

How did Cc1cc(/C=C2\C(=O)NC(=S)N(c3ccccc3F)C2=O)c(C)n1-c1cccnc1 do in these assays?
ER stress surv: 24

How did CCOC(=O)C1=C(C)N=c2s/c(=C\c3ccc([N+](=O)[O-])cc3)c(=O)n2C1c1ccccc1 (configuration not stated) do in these assays?
ER stress surv: 14

How did Cn1c(=O)cc(NC2CCCCC2)[nH]c1=O do in these assays?
ER stress surv: 11

How did CN(C)c1ccc(/C=C2/SC(=S)N(CC(=O)O)C2=O)cc1Br do in these assays?
ER stress surv: -3

What do the screens show for `CC(C)(C)c1ccc(S(=O)(=O)N2CCCC2C(=O)O)cc1` (configuration not stated)?
ER stress surv: 3

What do the screens show for `CCNC(=O)/C=C/c1cn(-c2ccccc2)nc1-c1ccccc1`?
ER stress surv: 1

What do the screens show for `O=C1CC(c2ccccc2)CC2=C1C(c1ccc(Cl)c(Cl)c1)Nc1ccccc1N2` (configuration not stated)?
ER stress surv: 6

How did O=C1c2ccccc2C(=O)N1CC#CCN1CCN(C(c2ccccc2)c2ccccc2)CC1 do in these assays?
ER stress surv: 68*

How did Cc1ccc(C(=O)N/C(=C/c2cccnc2)c2nc3ccccc3[nH]2)cc1 do in these assays?
ER stress surv: -2

What do the screens show for `C=C(C)c1cccc(C(C)(C)NC(=O)Nc2ccc(I)cc2)c1`?
ER stress surv: 5

How did CC(=O)NC1=NN(C(C)=O)C(c2ccc(OC(C)=O)cc2)S1 (configuration not stated) do in these assays?
ER stress surv: 6

How did O=C1CCCC2=C1C(c1cccnc1)Nc1ccc(C(=O)c3ccccc3)cc1N2 (configuration not stated) do in these assays?
ER stress surv: 9

How did Cc1ccc(-c2nc3ccccc3o2)cc1NC(=O)c1cccc(Cl)c1 do in these assays?
ER stress surv: 8

How did C(=N\N=C\c1ccc2c(c1)OCO2)/c1ccc2c(c1)OCO2 do in these assays?
ER stress surv: -2

What do the screens show for `CC1=C(C(=O)OC2CCCC2)C(c2ccccc2)C2=C(CC(c3ccc(Cl)cc3)CC2=O)N1` (configuration not stated)?
ER stress surv: 16

How did Cc1cc(C)cc(N2C(=O)NC(=O)/C(=C\c3cc(Cl)c(OCC(=O)O)c(Cl)c3)C2=O)c1 do in these assays?
ER stress surv: -1

What do the screens show for `COc1ccc(C2CC(=O)C3=C(C2)Nc2ccccc2NC3c2ccc(OC)c(Br)c2)cc1` (configuration not stated)?
ER stress surv: 96*

What do the screens show for `Cc1ccc2c(c1)NC(c1ccc3c(c1)OCO3)C1=C(CC(c3ccccc3)CC1=O)N2` (configuration not stated)?
ER stress surv: 92*

What do the screens show for `O=C(NC(c1ccccc1)c1ccc2cccnc2c1O)c1ccccc1` (configuration not stated)?
ER stress surv: 3

What do the screens show for `COc1ccc(/C=C/C(=O)c2cccc(Br)c2)cc1[N+](=O)[O-]`?
ER stress surv: 3

How did COc1ccc(N2C(=O)c3ccccc3NC2c2ccc(OC)c(CN3C(=O)c4ccccc4C3=O)c2)cc1 (configuration not stated) do in these assays?
ER stress surv: 10

What do the screens show for `Cc1ccc(C(=O)N/C(=C/c2cccs2)c2nc3ccccc3[nH]2)cc1`?
ER stress surv: 62*

Results for COc1cc2c(cc1NCc1ccncc1)oc1ccccc12 ?
ER stress surv: 93*
